PubChem BioAssay (NCATS)
Results filed as inconclusive are left out. Unless noted, calls come from the whole dose curve; as a rule, active = well fitted curve in either direction with a large enough effect (not every such curve was filed as active); inconclusive = small, poorly fitted or top-dose-only effect, or another doubt; inactive = flat fitted curve, though single readings scatter.

Tests used:
[1] = AP1 Signaling Pathway (AID 357); conditions: ME-180 AP-1-bla reporter, EGF-induced, beta-lactamase ratio, 5 h; at 17.2 µM (top of the series) unless noted;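 note: ME-180 reporter cells stimulated with EGF at its EC50 level; % is set by controls: 0 for no effect and ±100 for the full control effect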
In short: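 AP-1-bla ME-180 cells, Opti-MEM + 0.5% dialyzed FBS, plated overnight 37 °C. Cpd titration + EC50 EGF, 5 h 37 °C. CCF4 2.5 h RT; ex 405, em 460/530 ratio → %activity, AC50.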

[2] = NFAT Signaling Pathway (AID 444); conditions: Jurkat NFAT-bla M1, carbachol, beta-lactamase ratio, 5 h; at 17.2 µM (top of the series) unless noted;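 note: carbachol stimulus at about its EC50 of 1 µM final; % is set by controls: 0 for no effect and ±100 for the full control effect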
In short: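 Jurkat cells with NFAT-driven β-lactamase reporter and co-expressed M1 receptor, stimulated with carbachol (final 1 uM, ~EC50), compound titration, 5 h at 37 °C. CCF4 loaded 1 h at RT; 460/530 nm ratio gave %activity and AC50.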

[3] = Stat Signaling Pathway (AID 446); conditions: ME-180 (cervical carcinoma) SIE beta-lactamase reporter, IL-6 stimulated, 5 h; at 17.2 µM (top of the series) unless noted;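 note: ME-180 cervical cancer cells given 40 pM IL-6 alongside compound; SIE-controlled beta-lactamase reporter measured as 460/530 nm FRET emission ratio; % is set by controls: 0 for no effect and ±100 for the full control effect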
In short: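 IL-6/STAT signaling read in ME-180 cells via an SIE beta-lactamase reporter. Stimulus was 40 pM IL-6 (its AC50) for 5 hrs, so both activation and inhibition register.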

[4] = target: Glucocorticoid receptor (Homo sapiens) (UniProt P04150); experiment: GR-GFP Redistribution (AID 450;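 active = compounds whose dose series gives a full or clear partial fitted curve of increased nuclear translocation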; note: potency is the fitted concentration of half-maximal effect)
Sequence of Glucocorticoid receptor (Homo sapiens) (P04150 whole entry, looked up): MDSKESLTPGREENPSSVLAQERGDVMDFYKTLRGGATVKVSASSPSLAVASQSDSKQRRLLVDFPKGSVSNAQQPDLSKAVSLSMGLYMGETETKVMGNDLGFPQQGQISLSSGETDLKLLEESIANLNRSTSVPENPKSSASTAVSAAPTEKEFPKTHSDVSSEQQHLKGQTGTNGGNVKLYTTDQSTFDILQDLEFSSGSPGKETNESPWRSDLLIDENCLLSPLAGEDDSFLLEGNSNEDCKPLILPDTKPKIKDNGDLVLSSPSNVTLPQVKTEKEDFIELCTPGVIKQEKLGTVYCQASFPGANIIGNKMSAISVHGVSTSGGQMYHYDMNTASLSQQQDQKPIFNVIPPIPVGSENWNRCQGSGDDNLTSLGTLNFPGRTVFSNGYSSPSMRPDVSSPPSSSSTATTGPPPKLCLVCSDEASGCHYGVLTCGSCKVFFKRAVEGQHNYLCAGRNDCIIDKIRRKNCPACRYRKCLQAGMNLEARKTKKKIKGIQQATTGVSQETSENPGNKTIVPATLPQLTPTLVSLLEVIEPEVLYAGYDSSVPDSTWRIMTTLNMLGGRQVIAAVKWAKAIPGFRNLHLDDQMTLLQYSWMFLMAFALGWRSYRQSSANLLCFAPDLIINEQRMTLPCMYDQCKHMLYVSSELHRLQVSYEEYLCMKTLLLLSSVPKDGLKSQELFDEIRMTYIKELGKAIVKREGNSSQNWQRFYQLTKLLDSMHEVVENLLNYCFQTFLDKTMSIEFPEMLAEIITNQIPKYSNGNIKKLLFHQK

Cn1c(=O)c2c(nc(NCCCO)n2Cc2cccc(C(F)(F)F)c2)n(C)c1=O
inactive: activity change, negative = inhibition [1] 8.4% | activity change, negative = inhibition [2] 7.97% | activity, negative = inhibition [3] -3.72% | Potency [4] > 20.6 µM

COc1ccccc1-n1c(=O)c2c3c(sc2n2c(SC)nnc12)CCC3
inactive: activity change, negative = inhibition [1] 6.29% | activity change, negative = inhibition [2] -21.2% | activity, negative = inhibition [3] 14.3% | Potency [4] > 20.6 µM

CCOc1cccc(NC(=O)C2CC(=O)NC(=Nc3ccccc3)S2)c1 (stereo not given)
inactive: activity change, negative = inhibition [1] -5.62% | activity change, negative = inhibition [2] 6.96% | activity, negative = inhibition [3] -16.5% | Potency [4] > 20.6 µM

c1ccc(OCc2nn3c(-c4ccccn4)nnc3s2)cc1
inactive: activity change, negative = inhibition [1] -1.82% | activity change, negative = inhibition [2] -2.83% | activity, negative = inhibition [3] 0.158% | Potency [4] > 20.6 µM

CCc1nc(N2CCOCC2)c(C#N)c2c1CCCC2
inactive: activity change, negative = inhibition [1] -3.85% | activity change, negative = inhibition [2] -21.8% | activity, negative = inhibition [3] -7.54% | Potency [4] > 20.6 µM

CCOc1ccc(-c2nc(C#N)c(NCC(C)C)o2)cc1
inactive: activity change, negative = inhibition [1] -22.8% | activity change, negative = inhibition [2] -3.57% | activity, negative = inhibition [3] -7.96% | Potency [4] > 20.6 µM

COC(=O)CSc1nc(C)c(Oc2ccccc2)c(=O)[nH]1
inactive: activity change, negative = inhibition [1] 22.2% | activity change, negative = inhibition [2] 15.3% | activity, negative = inhibition [3] 7.32% | Potency [4] > 20.6 µM

CC(C)c1cc(NCCN2CCOCC2)n2c(nc3ccccc32)c1C#N
inactive: activity change, negative = inhibition [1] -4.92% | activity change, negative = inhibition [2] 6.15% | activity, negative = inhibition [3] 9.84% | Potency [4] > 20.6 µM

COc1ccc(C2CC(=O)c3sc(N)nc3C2)cc1 (stereo not given)
inactive: activity change, negative = inhibition [1] -9.21% | activity change, negative = inhibition [2] 5.45% | activity, negative = inhibition [3] 3.6% | Potency [4] > 20.6 µM

COc1ccc(OC)c(C2/C(=C(/O)c3ccc(C)cc3)C(=O)C(=O)N2Cc2ccco2)c1 (stereo not given)
inactive: activity change, negative = inhibition [1] -0.882% | activity change, negative = inhibition [2] -17.7% | activity, negative = inhibition [3] -18.2% | Potency [4] > 20.6 µM

Cc1cccc2c1NC(C)CC2C (stereo not given)
inactive: activity change, negative = inhibition [1] 9.08% | activity change, negative = inhibition [2] 11.8% | activity, negative = inhibition [3] 13.3% | Potency [4] > 20.6 µM

COc1ccc(CCNC2CC(C)N(C)CC2C)cc1OC (stereo not given)
inactive: activity change, negative = inhibition [1] 2.19% | activity change, negative = inhibition [2] -14.9% | activity, negative = inhibition [3] 4.89% | Potency [4] > 20.6 µM

CCOc1ccc(C2C(C(=O)c3ccc(C)o3)=C(O)C(=O)N2CCN2CCOCC2)cc1OC (stereo not given)
inactive: activity change, negative = inhibition [1] 0.475% | activity change, negative = inhibition [2] 4.63% | activity, negative = inhibition [3] 0.944% | Potency [4] > 20.6 µM

O=C(c1ccc(N2C(=O)C3CC=C(Cl)CC3C2=O)cc1)N1CCCCC1 (stereo not given)
inactive: activity change, negative = inhibition [1] -18.4% | activity change, negative = inhibition [2] 13% | activity, negative = inhibition [3] -8.18% | Potency [4] > 20.6 µM

COc1ccc(NC(=O)c2c(C)cc(=O)oc2C)c(OC)c1
inactive: activity change, negative = inhibition [1] 6.98% | activity change, negative = inhibition [2] 16.2% | activity, negative = inhibition [3] 10.7% | Potency [4] > 20.6 µM

O=C(Nc1ccccc1C(=O)NCCCn1ccnc1)c1ccccc1
inactive: activity change, negative = inhibition [1] 1.7% | activity change, negative = inhibition [2] 5.76% | activity, negative = inhibition [3] 3.12% | Potency [4] > 20.6 µM

COc1ccccc1C(CC(=O)Nc1nccs1)c1ccco1 (stereo not given)
inactive: activity change, negative = inhibition [1] -11.9% | activity change, negative = inhibition [2] -20.1% | activity, negative = inhibition [3] -11.3% | Potency [4] > 20.6 µM

Cc1c(C(=O)O)c(=S)sn1CCOc1ccccc1
inactive: activity change, negative = inhibition [1] -0.1% | activity change, negative = inhibition [2] 10.4% | activity, negative = inhibition [3] 5.37% | Potency [4] > 20.6 µM

Cc1cccc(COc2ccc(/C(O)=C3\C(=O)C(=O)N(CCN(C)C)C3c3ccncc3)cc2)c1 (stereo not given)
inactive: activity change, negative = inhibition [1] 4.68% | activity change, negative = inhibition [2] 13.1% | activity, negative = inhibition [3] 2.96% | Potency [4] > 20.6 µM

CSC1=C(C#N)C(C)CC(=O)N1 (stereo not given)
inactive: activity change, negative = inhibition [1] 3.08% | activity change, negative = inhibition [2] -0.632% | activity, negative = inhibition [3] 3.87% | Potency [4] > 20.6 µM

CCCCOc1ccccc1C(=O)NCCCC(=O)O
inactive: activity change, negative = inhibition [1] -11.8% | activity change, negative = inhibition [2] -5.11% | activity, negative = inhibition [3] 8.07% | Potency [4] > 20.6 µM

CN1CCN(C(=O)CSc2nc(-c3ccncc3)ccc2C#N)CC1
inactive: activity change, negative = inhibition [1] 2.77% | activity change, negative = inhibition [2] -14.8% | activity, negative = inhibition [3] 1.66% | Potency [4] > 20.6 µM

CCN(CC)CCN1C(=O)C(=O)/C(=C(/O)c2ccc(C)cc2)C1c1cccnc1 (stereo not given)
inactive: activity change, negative = inhibition [1] 4.64% | activity change, negative = inhibition [2] -5.95% | activity, negative = inhibition [3] 7.25% | Potency [4] > 20.6 µM

ONC(=Nc1ccccc1)C(=Nc1ccccc1)NO
inactive: activity change, negative = inhibition [1] 4.05% | activity change, negative = inhibition [2] 9.94% | activity, negative = inhibition [3] -0.28% | Potency [4] > 20.6 µM

Cn1c(=O)c2c3c(sc2n2c(SCC(N)=O)nnc12)CC(C(C)(C)C)CC3 (stereo not given)
inactive: activity change, negative = inhibition [1] -9.72% | activity change, negative = inhibition [2] 19.6% | activity, negative = inhibition [3] 14% | Potency [4] > 20.6 µM
